Source: PubChem
Compounds with a hit are over-represented: about 2.8% of the library has one in this group of screens.
Mito fusion act = mitochondrial division inhibition or fusion activation; S. cerevisiae fusion-defective mutant growth rescue, CellTiterGlo 48 h; Potency, µM (series often up to 46.1 µM), hits mostly activators; 320,000 compounds, 0.23% hits; AID 485298; note: nearly all actives have a fitted effect of over 45% in size
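Compounds are tested for their ability to restore growth of mitochondrial fusion-defective yeast strains at non-permissive 37C in YPEG medium over 48 hours. Viability is quantified by luciferase luminescence.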
GLP1R ag = agonists of human GLP-1 receptor | P43220 | HEK293 GLP-1R CRE-luciferase, luminescence, 4-6 h; cells express a hypersensitive GLP-1R form | Potency, µM (highest dose often 45.6 µM), actives largely listed as activators | 380,000 compounds, 0.007% hits
Target sequence (P43220 whole entry, looked up): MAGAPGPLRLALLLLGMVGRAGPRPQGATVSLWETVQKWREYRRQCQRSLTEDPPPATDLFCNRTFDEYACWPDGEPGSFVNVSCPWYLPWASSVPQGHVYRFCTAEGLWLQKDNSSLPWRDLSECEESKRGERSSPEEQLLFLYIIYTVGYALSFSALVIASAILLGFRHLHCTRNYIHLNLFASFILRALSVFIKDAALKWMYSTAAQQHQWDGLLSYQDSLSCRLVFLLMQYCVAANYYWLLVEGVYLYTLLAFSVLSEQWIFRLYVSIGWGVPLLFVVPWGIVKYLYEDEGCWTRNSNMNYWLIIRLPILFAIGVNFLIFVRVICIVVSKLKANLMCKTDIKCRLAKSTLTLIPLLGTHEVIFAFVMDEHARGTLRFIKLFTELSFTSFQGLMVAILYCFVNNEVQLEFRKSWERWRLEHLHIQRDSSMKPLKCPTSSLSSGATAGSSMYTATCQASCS
HEK293 tox = cytotoxicity in counter-screen for GLP-1R inverse agonists | 410,000 compounds, 0.13% hits | AID 624418 | HEK293 cAMP-luciferase reporter cells, luminescence, 24 h | Potency, µM (doses to about 38.3 µM), actives largely listed as inhibitors;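 note: loss of luciferase light is scored as toxicity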
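A 23 nL compound transfer followed 12 hours of cell culture at 37 deg C; exposure then lasted 24 hr. Luciferase assay detection reagent was dispensed and plates read for luminescence after a 12 min room-temperature wait.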
GLP-1R inv ag = inverse agonists of human GLP-1 receptor. HEK293 GLP-1R CRE-luciferase, luminescence, 24 h; GLP-1R form is constitutively active. Potency, µM (series often up to 38.3 µM), actives largely listed as inhibitors. 410,000 compounds, 1.6% hits. AID 624417; note: nearly all actives have a fitted effect of over 55% in size
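Luminescence readout: a drop in cAMP-driven luciferase signal flags inverse agonism at a constitutively active GLP-1R stably expressed in HEK293. Compound exposure lasted 24 hr at 37 deg C, 5% CO2.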
BRCA1 expr up = BRCA1 expression activation; MCF7-BRCA1-FFLuc reporter, luminescence, 48 h; response scale: scaled: vehicle 0%, 10 µM genistein 100%; Potency, µM (highest dose often 46.1 µM), actives largely listed as activators; 380,000 compounds, 1.1% hits; AID 624202; note: nearly all actives have a fitted effect of over 80% in size
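MCF7-BRCA1-FFLuc, 2000 cells/well; 2 h attach, 37 °C/5% CO2; compound 48 h; luciferase substrate 15 min; luminescence end-point. Norm. to genistein 10 microM max activation and DMSO; concentration-response curves fitted.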
Large screens that a line does not name were inactive. Calls come from the whole dose curve; as a rule, active = well fitted curve in the direction sought with a large enough effect; inconclusive = small, poorly fitted or top-dose-only effect, or another doubt; inactive = no such curve, though single readings can be large; an effect the other way counts as inactive or inconclusive.

CCN(CC)S(=O)(=O)c1cc(NC(=O)C2CCN(c3ncnc4sc(C)c(C)c34)CC2)ccc1Cl	GLP-1R inv ag 2.5µM
CNC(=O)NC(=O)CSc1nc2ccccc2n1CCOC	none
O=C(O)CCn1cc(/C=C2/NC(=S)N(c3ccccc3)C2=O)c(-c2ccccc2)n1	HEK293 tox inconclusive
Cc1onc(-c2ccccc2Cl)c1C(=O)OCC(=O)c1c(N)n(C)c(=O)n(C)c1=O	none
CCCc1cc(C(=O)Nc2cc(C)ccc2O)no1	HEK293 tox inconclusive, BRCA1 expr up 2.8µM
N/C(=N\OC(=O)Cc1ccc(Cl)cc1)c1ccccn1	BRCA1 expr up 10µM
Cc1nn2c(N3CCN(CCO)CC3)c3c(nc2c1-c1ccccc1)CCCC3	GLP-1R inv ag 3.5µM
Cc1ccc2c(CN(C)Cc3ccc(Cl)cc3Cl)cc(=O)oc2c1	GLP-1R inv ag 11µM
O=C(Nc1ccc2c(c1)OCO2)c1ccc2c(c1)OCO2	GLP-1R inv ag inconclusive
CCOc1ccc(NC(=O)c2ccc(NC(=S)NC3CCCCC3)cc2)cc1	GLP-1R inv ag inconclusive
COc1ccc([C@H]2CC(=O)C=C(c3ccc(OC)cc3OC)C2)cc1	Mito fusion act inconclusive, GLP1R ag inconclusive, GLP-1R inv ag inconclusive
O=C(COC(=O)C12CC3CC(CC(C3)C1)C2)NCC1CCCO1 (centres undefined)	none (no result: Mito fusion act, GLP1R ag, HEK293 tox, GLP-1R inv ag)
COc1ccc(NC(=O)CC2C(=O)N(Cc3cccs3)C(=S)N2C(C)C)cc1 (centres undefined)	GLP-1R inv ag inconclusive
COc1cccc(C(=O)Cn2c(N3CCOCC3)nc3c2c(=O)n(C)c(=O)n3C)c1	none
CN(Cc1nccs1)C(=O)c1ccc2nc(Cc3ccccc3F)oc2c1	BRCA1 expr up 3.2µM
COc1cccc(/C=N/Nc2nc(Nc3ccc([N+](=O)[O-])cc3)nc(N3CCCC3)n2)c1O	HEK293 tox inconclusive, GLP-1R inv ag 2.8µM
CCOC(=O)c1nn(-c2ccc3c(c2)OCO3)cc1O	BRCA1 expr up 3.2µM
CCn1c(SCC(=O)NCC(=O)Nc2ccc(F)cc2)nnc1-c1ccncc1	none
CC(C)CNC(=O)CN(C1CCCCC1)S(C)(=O)=O	none
Cc1cc(C)cc(SCc2noc(C(=O)NCC3CC3)c2C(=O)NCC2CC2)c1	GLP-1R inv ag 8.9µM (no result: Mito fusion act)
COc1ccc(-c2nnc(SCc3ccccc3)n2N)cc1	BRCA1 expr up inconclusive
Cc1cccc(OCC(=O)O/N=C(\N)c2ccccn2)c1C	BRCA1 expr up inconclusive
O=C(Nc1cc(Br)ccc1O)C1CC(c2ccccc2Cl)=NO1 (centres undefined)	Mito fusion act inconclusive, GLP-1R inv ag inconclusive
CCN(CC)c1ccc(N=CN2CCOCC2)cc1	none
COc1ccc(C(=O)N2c3ccc(C)cc3C(C)(c3ccccc3)CC2(C)C)cc1 (centres undefined)	GLP-1R inv ag 10µM (no result: Mito fusion act, GLP1R ag, BRCA1 expr up)
CC(C)C[C@@H](CO)N(Cc1ccccc1)S(=O)(=O)N(Cc1ccccc1)[C@H](CO)CC(C)C	HEK293 tox inconclusive, GLP-1R inv ag inconclusive
CC(=O)Nc1ccc(NC(=O)COC(=O)c2ccc(S(=O)(=O)NCc3ccco3)cc2)cc1	none (no result: Mito fusion act)
O=C(CCNC(=O)c1ccccc1Cl)Nc1ccc(Cl)c(C(F)(F)F)c1	Mito fusion act 35.5µM, GLP-1R inv ag inconclusive
O=C(Cn1nnc(-c2ccccc2)n1)Nc1ccc2c(c1)OCO2	none
Cc1c(C)n(Cc2ccccc2)c2ccc(C(=O)NCCc3ccccc3Cl)cc12	GLP-1R inv ag 10µM (no result: Mito fusion act, GLP1R ag, BRCA1 expr up)
COc1ccc(NC(=O)COC(=O)c2c3c(nc4ccccc24)CCCC3)cc1	GLP-1R inv ag inconclusive
O=CN1Cc2ccccc2-c2ccccc2C1	none
CC1CCN(C(=S)NC(=O)c2ccc(C(C)(C)C)cc2)CC1	HEK293 tox inconclusive, GLP-1R inv ag 8.9µM
Oc1c(C(c2ccc(Cl)cc2)N2CCCC2)cc(Cl)c2cccnc12 (centres undefined)	HEK293 tox inconclusive, GLP-1R inv ag 5.6µM
Cc1ccc(OCCSc2nc3ccc(NC(=O)c4cccs4)cc3s2)cc1	none (no result: Mito fusion act, GLP1R ag)
Cc1ccc(NS(=O)(=O)c2cccc(C(=O)NCC(c3ccc(F)cc3)N3CCOCC3)c2)cc1 (centres undefined)	GLP-1R inv ag 10µM
O=C(NC1CCCC1)C1CC(c2ccc(F)cc2)=NO1 (centres undefined)	BRCA1 expr up 10µM
O=C(NCc1ccc(Cl)cc1Cl)C1CCN(S(=O)(=O)c2ccc3c(c2)OCCCO3)CC1	GLP-1R inv ag 7.9µM
O=c1[nH]c(=O)c2cc3ccccc3nc2[nH]1	none (no result: Mito fusion act)
O=C(Nc1ccccc1Cc1ccccc1)c1ccccc1F	Mito fusion act inconclusive, GLP-1R inv ag inconclusive
Clc1ccc(-c2csc3ncnc(NCCN4CCOCC4)c23)cc1	GLP-1R inv ag 3.16µM
CCC1Oc2ccc(C)cc2N(CC(=O)NCCN2C(C)CCCC2C)C1=O (centres undefined)	none
COC(=O)C1=C(C)N=C2SC(C)C(=O)N2C1c1ccc(C(=O)OC)cc1 (centres undefined)	none
COc1cccc(NC(=O)N2CCN(c3nc(-c4cccc(OC)c4)cs3)CC2)c1	GLP-1R inv ag 13µM
Cc1ccc(N=Nc2c(N)n[nH]c2N)cc1	BRCA1 expr up 10µM
COc1ccc(CN([C@H](CO)CC(C)C)S(=O)(=O)N(Cc2ccccc2)[C@H](CO)CC(C)C)cc1	HEK293 tox inconclusive, GLP-1R inv ag 4.5µM (no result: Mito fusion act)
CCCC1CCC(c2ccc(OCC)cc2)=CC1=O (centres undefined)	BRCA1 expr up 8.9µM
CCN(CC#CCC(O)(c1ccccc1)C1CCCC1)C(C)C (centres undefined)	GLP-1R inv ag 11µM
CC(C)(C)n1nnnc1C(c1ccc(C(F)(F)F)cc1)N(Cc1ccccc1)Cc1ccco1 (centres undefined)	GLP-1R inv ag 5.6µM
CCCCN(C(=O)CCCc1nc2ccccc2c(=O)[nH]1)c1c(N)n(CCCC)c(=O)[nH]c1=O	none
Cc1ccccc1NC(=O)Nc1ccc(C(F)(F)F)cc1	GLP-1R inv ag 4.5µM, BRCA1 expr up inconclusive
COc1cc(C(=O)Oc2ccccc2/C=N/NC(=O)c2ccc(Cl)cc2)cc(OC)c1OC	GLP-1R inv ag 2.8µM
O=C1CSC(=S)N1N=Cc1c(F)cccc1Cl	none (no result: Mito fusion act)
CCCNC(=O)c1c(CSc2ccc(Cl)cc2)noc1C(=O)NCc1ccccc1	GLP-1R inv ag 5µM (no result: Mito fusion act)
C=C1CCC[C@]2(C)C[C@H]3OC(=O)C(CN(C)CC(OC)OC)[C@H]3CC12 (some centres undefined)	HEK293 tox inconclusive, GLP-1R inv ag inconclusive
COc1ccc(C(=O)O/N=C(\N)c2ccc(Br)cc2)cc1	Mito fusion act 10µM
CC(=O)C[C@H](O)CC(=O)[C@H]1OC(=O)[C@@H](C)C/C=C\Cc2ccccc21	none (no result: Mito fusion act)
C[C@H](NC(=O)c1nc[nH]c1C(=O)NC(c1ccccc1)c1ccccc1)C(=O)OC(C)(C)C	GLP-1R inv ag 5.6µM
CN(C)S(=O)(=O)Oc1ccsc1C(=O)Nc1ccc(Cl)c(Cl)c1	GLP-1R inv ag 10µM
Cc1ccc(C)c(NC(=O)c2ccc3c(c2)CCN3S(C)(=O)=O)c1	none (no result: Mito fusion act)
